From the supplement of paper PMC8728848
Many of the other results were omitted from the sample, so the strongest signals are more common in it than they were.

Experiments:
Assay in all cases: glycan array binding signal (z-score within array); higher = stronger binding
Settings in all cases: glycan notation: IUPAC condensed, linker removed
[1] = molecular target: Fuc(a1-2)Gal(b1-3)[Fuc(a1-4)]GlcNAc(b1-2)Man(a1-3)[Fuc(a1-2)Gal(b1-3)[Fuc(a1-4)]GlcNAc(b1-2)Man(a1-6)]Man(b1-4)GlcNAc(b1-4)[Fuc(a1-6)]GlcNAc(b1-4)[Fuc(a1-6)]GlcNAc
How it was run: (§1)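 Glycan array data came from 3228 arrays in the Consortium for Functional Glycomics database, and only arrays with an available protein sequence were kept. Glycan names were put into IUPAC-condensed notation, and columns mapping to the same glycan were averaged. The binding signal is a within-array Z-score, averaged across arrays of one protein sequence run at different concentrations or buffers and across linkers. A negative Z-score can be read as non-binding.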

[2] = molecular target: Fuc(a1-2)Gal(b1-4)GlcNAc(b1-3)Gal(b1-4)GlcNAc
How it was run: as §1

[3] = molecular target: Fuc(a1-2)Gal(b1-4)GlcNAc(b1-3)GalNAc
How it was run: as §1

[4] = molecular target: Fuc(a1-2)[Gal(a1-3)]Gal(b1-3)GlcNAc(b1-2)Man(a1-3)[Fuc(a1-2)[Gal(a1-3)]Gal(b1-3)GlcNAc(b1-2)Man(a1-6)]Man(b1-4)GlcNAc(b1-4)GlcNAc
How it was run: as §1

[5] = molecular target: Fuc(a1-2)[Gal(a1-3)]Gal(b1-4)Glc
How it was run: as §1

[6] = molecular target: Fuc(a1-2)[Gal(a1-3)]Gal(b1-4)GlcNAc(b1-6)GalNAc
How it was run: as §1

[7] = molecular target: Fuc(a1-2)[Gal(a1-3)]Gal(b1-4)[Fuc(a1-3)]Glc
How it was run: as §1

[8] = molecular target: Fuc(a1-2)[GalNAc(a1-3)]Gal(b1-3)GalNAc(a1-3)[Fuc(a1-2)]Gal(b1-4)GlcNAc
How it was run: as §1

[9] = molecular target: Fuc(a1-3)[Gal3S(b1-4)]GlcNAc
How it was run: as §1

[10] = molecular target: Fuc(a1-3)[Gal3S(b1-4)]GlcNAc6S
How it was run: as §1

Fuc(a1-4)GlcNAc = molecular target: Fuc(a1-4)GlcNAc
How it was run: as §1

[11] = molecular target: Gal(a1-3)Gal(b1-4)[Fuc(a1-3)]GlcNAc(b1-2)Man(a1-3)[Gal(a1-3)Gal(b1-4)[Fuc(a1-3)]GlcNAc(b1-2)Man(a1-6)]Man(b1-4)GlcNAc(b1-4)GlcNAc
How it was run: as §1

[12] = molecular target: Gal(a1-3)[Gal(a1-4)]Gal(b1-4)GlcNAc
How it was run: as §1

[13] = molecular target: Gal(b1-3)GalNAc(a1-3)[Fuc(a1-2)]Gal(b1-4)Glc
How it was run: as §1

[14] = molecular target: Gal(b1-3)GalNAc(b1-4)Gal(b1-4)Glc
How it was run: as §1

[15] = molecular target: Gal(b1-3)GlcNAc(b1-3)Gal(b1-4)GlcNAc(b1-2)[Gal(b1-3)GlcNAc(b1-3)Gal(b1-4)GlcNAc(b1-6)]Man(a1-6)[Gal(b1-3)GlcNAc(b1-3)Gal(b1-4)GlcNAc(b1-2)Man(a1-3)]Man(b1-4)GlcNAc(b1-4)[Fuc(a1-6)]GlcNAc
How it was run: as §1

[16] = molecular target: Gal(b1-3)GlcNAc(b1-6)[Gal(b1-3)]GalNAc
How it was run: as §1

[17] = molecular target: Gal(b1-4)GlcNAc(b1-2)Man(a1-3)[GlcNAc(b1-2)Man(a1-6)]Man(b1-4)GlcNAc(b1-4)GlcNAc
How it was run: as §1

[18] = molecular target: Gal(b1-4)GlcNAc(b1-2)Man(a1-6)[GlcNAc(b1-2)Man(a1-3)]Man(b1-4)GlcNAc(b1-4)GlcNAc
How it was run: as §1

[19] = molecular target: Gal(b1-4)GlcNAc(b1-2)[Gal(b1-4)GlcNAc(b1-6)]Man(a1-6)[GlcNAc(b1-4)][Gal(b1-4)GlcNAc(b1-2)[Gal(b1-4)GlcNAc(b1-4)]Man(a1-3)]Man(b1-4)GlcNAc(b1-4)[Fuc(a1-6)]GlcNAc
How it was run: as §1

[20] = molecular target: Gal(b1-4)GlcNAc(b1-3)Gal(b1-3)GalNAc
How it was run: as §1

[21] = molecular target: Gal(b1-4)GlcNAc(b1-3)Gal(b1-4)GlcNAc(b1-2)[Gal(b1-4)GlcNAc(b1-3)Gal(b1-4)GlcNAc(b1-6)]Man(a1-6)[Gal(b1-4)GlcNAc(b1-3)Gal(b1-4)GlcNAc(b1-2)Man(a1-3)]Man(b1-4)GlcNAc(b1-4)GlcNAc
How it was run: as §1

[22] = molecular target: Gal(b1-4)GlcNAc(b1-3)Gal(b1-4)GlcNAc(b1-3)Gal(b1-4)GlcNAc(b1-3)Gal(b1-4)GlcNAc(b1-2)Man(a1-3)[Gal(b1-4)GlcNAc(b1-3)Gal(b1-4)GlcNAc(b1-3)Gal(b1-4)GlcNAc(b1-3)Gal(b1-4)GlcNAc(b1-2)Man(a1-6)]Man(b1-4)GlcNAc(b1-4)GlcNAc
How it was run: as §1

[23] = molecular target: Gal(b1-4)GlcNAc(b1-3)Gal(b1-4)GlcNAc(b1-3)Gal(b1-4)GlcNAc(b1-3)Gal(b1-4)GlcNAc(b1-3)Gal(b1-4)GlcNAc(b1-2)Man(a1-3)[Gal(b1-4)GlcNAc(b1-3)Gal(b1-4)GlcNAc(b1-3)Gal(b1-4)GlcNAc(b1-3)Gal(b1-4)GlcNAc(b1-3)Gal(b1-4)GlcNAc(b1-2)Man(a1-6)]Man(b1-4)GlcNAc(b1-4)GlcNAc
How it was run: as §1

Gal6S(b1-3)GlcNAc6S = molecular target: Gal6S(b1-3)GlcNAc6S
How it was run: as §1

[24] = molecular target: GalNAc(b1-4)GlcNAc(b1-3)GalNAc(b1-4)GlcNAc
How it was run: as §1

GalNAc3S(b1-4)GlcNAc3S = molecular target: GalNAc3S(b1-4)GlcNAc3S
How it was run: as §1

B1: PX9896A-bth-573-26-573 (Bacteroides thetaiotaomicron) (protein)
chain: ETNNLKTKEDMYKYFGTSKSMLTHVYSYMPQGYQLFATSGGIFTEDRYSMRDCASDDGEFGAYADNIQNTNNGNWSPIKTYDDSWTLYRGIRAANSFIAEIAQVDFTRYEHDGQYTNWMKQLKYFPYEARVLRAHYFFELARRYGDIAMPLEVLTEEEANTIGKTPFSEVISFIVSECDDAANNLPDSYVNEPGAEIGRVTKGFAMAVKSKALLYAASKLHNPSMDTELWKKSAKAAIDIINTGLYSLDPQESANNLDSKEVVLMRINGDDSDFEMFNLPLRMTAGTRTSSLIPYSNYPSQNLVDAFETVNGYKVTLENTGWVCEDPAFDPQSPYENRDKRFYRAILANGMSFKDYTIETFKGGADDGIVSQGGSPTGYFLRKYIQEATSFEPGKEAVSKHHWVIYRYAETLLTYAESMVNAFNDVNYTDETYKYSALWAINEVRKNADMPLIPSMGKDEFMERLYNEWRVEFAFEDHRFWDVRRWKIADTTQRELYGVKIEKQADGTFNFYKNLYETRNWRDCMYLYPIPQSELYKNTNLNPQNTGW
glycan array binding signal (z-score) [1]: 0.845
glycan array binding signal (z-score) [2]: -0.815
glycan array binding signal (z-score) [3]: 0.126
glycan array binding signal (z-score) [4]: 5.75
glycan array binding signal (z-score) [5]: -0.838
glycan array binding signal (z-score) [6]: -0.304
glycan array binding signal (z-score) [7]: -1.01
glycan array binding signal (z-score) [8]: 0.607
glycan array binding signal (z-score) [9]: -0.437
glycan array binding signal (z-score) [10]: 8.17
glycan array binding signal (z-score) (Fuc(a1-4)GlcNAc): 0.243
glycan array binding signal (z-score) [11]: 2.9
glycan array binding signal (z-score) [12]: 3.79
glycan array binding signal (z-score) [13]: -0.889
glycan array binding signal (z-score) [14]: -0.458
glycan array binding signal (z-score) [15]: 3.52
glycan array binding signal (z-score) [16]: 0.949
glycan array binding signal (z-score) [17]: 3.74
glycan array binding signal (z-score) [18]: 4.65
glycan array binding signal (z-score) [19]: 0.323
glycan array binding signal (z-score) [20]: -0.185
glycan array binding signal (z-score) [21]: 5.18
glycan array binding signal (z-score) [22]: 0.219
glycan array binding signal (z-score) [23]: 0.845
glycan array binding signal (z-score) (Gal6S(b1-3)GlcNAc6S): 3.99
glycan array binding signal (z-score) [24]: -0.28
glycan array binding signal (z-score) (GalNAc3S(b1-4)GlcNAc3S): -0.744
